# Laboratory results: PubChem BioAssay AID1159580 (chemical genetic matrix, 2015)
# The campaign covered roughly 5,500 compounds. About 2,000 (36%) were called active. Roughly 18% stayed inconclusive and do not appear here. The list shows a part of the results. Values without a mark were called inactive. No stated cut-off is given here; in the data, active means normalized growth mostly below about 0.91 (no sharp cut-off); inconclusive means no clear call, values can overlap the other calls; inactive means mostly above about 0.92.
# Experiment: chemical genetic growth profiling, strain panel (AID 1159580);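 further: tested at 20 µM; growth read once vehicle control cultures reached saturation at 30 °C; 1 = growth at the plate median or of vehicle wells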
# Settings: S. cerevisiae deletion strains, growth OD
compound,measurement,setting,value
CC1=C(/C=C/C(C)=C/C=C/C(C)=C/C=C/C=C(C)/C=C/C=C(C)/C=C/C2=C(C)C(=O)C(O)CC2(C)C)C(C)(C)CC(O)C1=O (stereo not drawn),normalized growth,"locus YAL021C, strain ccr4, stronger effect = lower value",1.04
same,normalized growth,"locus YAL026C, strain drs2, stronger effect = lower value",1.07
same,normalized growth,"locus YAL030W, strain snc1, stronger effect = lower value",1.03
same,normalized growth,"locus YBL061C, strain skt5, stronger effect = lower value",1.03
same,normalized growth,"locus YBR009C, strain hhf1, stronger effect = lower value",1.05
same,normalized growth,"locus YBR021W, strain FUR4, stronger effect = lower value",0.962
same,normalized growth,"locus YBR023C, strain chs3, stronger effect = lower value",1.03
same,normalized growth,"locus YBR171W, strain sec66, stronger effect = lower value",1.11 [resistant] (active)
same,normalized growth,"locus YBR229C, strain ROT2, stronger effect = lower value",0.942
same,normalized growth,"locus YBR231C, strain swc5, stronger effect = lower value",1.05
same,normalized growth,"locus YBR279W, strain paf1, stronger effect = lower value",1.02
same,normalized growth,"locus YCL011C, strain gbp2, stronger effect = lower value",1.04
same,normalized growth,"locus YCL016C, strain dcc1, stronger effect = lower value",1.02
same,normalized growth,"locus YCL029C, strain bik1, stronger effect = lower value",0.973
same,normalized growth,"locus YCL061C, strain MRC1, stronger effect = lower value",1.07
same,normalized growth,"locus YCL069W, strain vba3, stronger effect = lower value",1.05
same,normalized growth,"locus YCR088W, strain abp1, stronger effect = lower value",1.06
same,normalized growth,"locus YDL005C, strain med2, stronger effect = lower value",1.05
same,normalized growth,"locus YDL035C, strain GPR1, stronger effect = lower value",0.939
same,normalized growth,"locus YDL040C, strain nat1, stronger effect = lower value",1.01
same,normalized growth,"locus YDL074C, strain BRE1, stronger effect = lower value",0.981
same,normalized growth,"locus YDL101C, strain DUN1, stronger effect = lower value",0.986
same,normalized growth,"locus YDL185W, strain tfp1, stronger effect = lower value",0.964
same,normalized growth,"locus YDL192W, strain arf1, stronger effect = lower value",0.988
same,normalized growth,"locus YDR001C, strain nth1, stronger effect = lower value",1.07
same,normalized growth,"locus YDR069C, strain doa4, stronger effect = lower value",1.04
same,normalized growth,"locus YDR101C, strain arx1, stronger effect = lower value",0.985
same,normalized growth,"locus YDR137W, strain rgp1, stronger effect = lower value",1.02
same,normalized growth,"locus YDR159W, strain sac3, stronger effect = lower value",1.04
same,normalized growth,"locus YDR162C, strain NBP2, stronger effect = lower value",0.947
same,normalized growth,"locus YDR195W, strain ref2",1.12
same,normalized growth,"locus YDR297W, strain sur2, stronger effect = lower value",1.03
same,normalized growth,"locus YDR318W, strain mcm21, stronger effect = lower value",0.983
same,normalized growth,"locus YDR334W, strain swr1, stronger effect = lower value",1.07
same,normalized growth,"locus YDR335W, strain msn5, stronger effect = lower value",1.05
same,normalized growth,"locus YDR388W, stronger effect = lower value",0.992
same,normalized growth,"locus YDR392W, strain spt3, stronger effect = lower value",1.04
same,normalized growth,"locus YDR502C, strain sam2, stronger effect = lower value",0.993
same,normalized growth,"locus YEL003W, strain gim4, stronger effect = lower value",1.04
same,normalized growth,"locus YEL037C, strain rad23, stronger effect = lower value",1.05
same,normalized growth,"locus YEL061C, strain CIN8 (second series), stronger effect = lower value",1.05
same,normalized growth,"locus YEL061C, strain CIN8, stronger effect = lower value",0.981
same,normalized growth,"locus YER015W, strain faa2, stronger effect = lower value",1.04
same,normalized growth,"locus YER016W, strain bim1, stronger effect = lower value",1.03
same,normalized growth,"locus YER110C, stronger effect = lower value",0.992
same,normalized growth,"locus YER111C, strain swi4, stronger effect = lower value",1.07
same,normalized growth,"locus YER155C, strain BEM2 (second series), stronger effect = lower value",1.09
same,normalized growth,"locus YER155C, strain BEM2, stronger effect = lower value",0.998
same,normalized growth,"locus YER167W, strain BCK2, stronger effect = lower value",0.984
same,normalized growth,"locus YFR010W, strain ubp6, stronger effect = lower value",1.08
same,normalized growth,"locus YGL078C, strain dbp3, stronger effect = lower value",0.99
same,normalized growth,"locus YGL086W, strain mad1, stronger effect = lower value",0.997
same,normalized growth,"locus YGL167C, strain pmr1, stronger effect = lower value",1.04
same,normalized growth,"locus YGL173C, strain kem1, stronger effect = lower value",1.03
same,normalized growth,"locus YGL227W, strain vid30, stronger effect = lower value",1.08
same,normalized growth,"locus YGL240W, strain doc1, stronger effect = lower value",1.03
same,normalized growth,"locus YGL248W, strain PDE1, stronger effect = lower value",0.987
same,normalized growth,"locus YGL253W, strain hxk2, stronger effect = lower value",1.05
same,normalized growth,"locus YGR135W, strain pre9, stronger effect = lower value",0.992
same,normalized growth,"locus YGR229C, strain SMI1, stronger effect = lower value",0.982
same,normalized growth,"locus YGR252W, strain gcn5, stronger effect = lower value",0.944
same,normalized growth,"locus YHR013C, strain ard1, stronger effect = lower value",1.02
same,normalized growth,"locus YHR027C, strain rpn1, stronger effect = lower value",1.03
same,normalized growth,"locus YHR030C, strain SLT2, stronger effect = lower value",0.984
same,normalized growth,"locus YHR079C, strain IRE1 (second series), stronger effect = lower value",0.996
same,normalized growth,"locus YHR094C, strain hxt1, stronger effect = lower value",0.988
same,normalized growth,"locus YHR129C, strain ARP1, stronger effect = lower value",0.996
same,normalized growth,"locus YHR142W, strain chs7, stronger effect = lower value",1.07
same,normalized growth,"locus YHR200W, strain rpn10, stronger effect = lower value",0.988
same,normalized growth,"locus YIL066C, strain RNR3, stronger effect = lower value",0.907
same,normalized growth,"locus YIL073C, strain SPO22, stronger effect = lower value",1.02
same,normalized growth,"locus YIL125W, strain kgd1, stronger effect = lower value",0.99
same,normalized growth,"locus YIR030C, strain dcg1, stronger effect = lower value",1.01
same,normalized growth,"locus YJL092W, strain hpr5, stronger effect = lower value",1.07
same,normalized growth,"locus YJL095W, strain BCK1 (second series), stronger effect = lower value",1.03
same,normalized growth,"locus YJL095W, strain BCK1, stronger effect = lower value",1.06
same,normalized growth,"locus YJL115W, strain asf1, stronger effect = lower value",1.08
same,normalized growth,"locus YJL129C, strain trk1, stronger effect = lower value",1.07
same,normalized growth,"locus YJL134W, strain LCB3, stronger effect = lower value",0.98
same,normalized growth,"locus YJL154C, strain vps35, stronger effect = lower value",1.05
same,normalized growth,"locus YJL164C, strain tpk1, stronger effect = lower value",1.02
same,normalized growth,"locus YJL166W, strain qcr8, stronger effect = lower value",1.02
same,normalized growth,"locus YJL168C, strain set2, stronger effect = lower value",0.989
same,normalized growth,"locus YJL187C, strain SWE1 (second series), stronger effect = lower value",1.01
same,normalized growth,"locus YJL187C, strain SWE1, stronger effect = lower value",1.02
same,normalized growth,"locus YJR043C, strain POL32, stronger effect = lower value",0.929
same,normalized growth,"locus YKL009W, strain mrt4, stronger effect = lower value",0.994
same,normalized growth,"locus YKL068W, stronger effect = lower value",0.981
same,normalized growth,"locus YKL085W, strain MDH1 (second series), stronger effect = lower value",0.996
same,normalized growth,"locus YKL085W, strain MDH1, stronger effect = lower value",0.996
same,normalized growth,"locus YKL160W, strain elf1, stronger effect = lower value",1.02
same,normalized growth,"locus YKR001C, strain vps1, stronger effect = lower value",0.992
same,normalized growth,"locus YKR026C, strain gcn3, stronger effect = lower value",1.08 [resistant] (active)
same,normalized growth,"locus YKR091W, strain srl3, stronger effect = lower value",1.03
same,normalized growth,"locus YLL001W, strain dnm1, stronger effect = lower value",1.05
same,normalized growth,"locus YLL026W, stronger effect = lower value",1.02
same,normalized growth,"locus YLL041C, strain sdh2, stronger effect = lower value",1.03
same,normalized growth,"locus YLR027C, strain aat2, stronger effect = lower value",1.03
same,normalized growth,"locus YLR039C, strain RIC1, stronger effect = lower value",0.981
same,normalized growth,"locus YLR058C, strain SHM2, stronger effect = lower value",0.971
same,normalized growth,"locus YLR102C, strain apc9, stronger effect = lower value",0.993
same,normalized growth,"locus YLR221C, strain rsa3, stronger effect = lower value",1.03
same,normalized growth,"locus YLR258W, strain gsy2, stronger effect = lower value",1.03
same,normalized growth,"locus YLR262C, strain YPT6 (second series), stronger effect = lower value",0.986
same,normalized growth,"locus YLR262C, strain YPT6, stronger effect = lower value",1.01
same,normalized growth,"locus YLR268W, strain sec22, stronger effect = lower value",0.999
same,normalized growth,"locus YLR320W, strain mms22, stronger effect = lower value",1.04
same,normalized growth,"locus YLR330W, strain CHS5, stronger effect = lower value",0.99
same,normalized growth,"locus YLR342W, strain FKS1 (second series), stronger effect = lower value",0.918
same,normalized growth,"locus YLR342W, strain FKS1, stronger effect = lower value",1.04
same,normalized growth,"locus YLR357W, strain rsc2, stronger effect = lower value",1.12
same,normalized growth,"locus YLR370C, strain arc18, stronger effect = lower value",1.06
same,normalized growth,"locus YLR371W, strain rom2, stronger effect = lower value",0.981
same,normalized growth,"locus YLR384C, strain iki3, stronger effect = lower value",1.03
same,normalized growth,"locus YLR418C, strain cdc73, stronger effect = lower value",0.997
same,normalized growth,"locus YML016C, strain PPZ1, stronger effect = lower value",0.973
same,normalized growth,"locus YML032C, strain rad52, stronger effect = lower value",0.983
same,normalized growth,"locus YML120C, strain ndi1, stronger effect = lower value",1.03
same,normalized growth,"locus YML124C, strain tub3, stronger effect = lower value",0.991
same,normalized growth,"locus YMR058W, strain fet3, stronger effect = lower value",1.08
same,normalized growth,"locus YMR078C, strain ctf18, stronger effect = lower value",0.979
same,normalized growth,"locus YMR125W, strain sto1, stronger effect = lower value",1.09
same,normalized growth,"locus YMR129W, stronger effect = lower value",1.05
same,normalized growth,"locus YMR205C, strain PFK2, stronger effect = lower value",1.05
same,normalized growth,"locus YMR223W, strain ubp8, stronger effect = lower value",0.997
same,normalized growth,"locus YMR231W, strain pep5, stronger effect = lower value",1.05
same,normalized growth,"locus YMR263W, strain SAP30, stronger effect = lower value",1
same,normalized growth,"locus YMR307W, strain GAS1, stronger effect = lower value",0.965
same,normalized growth,"locus YNL067W, strain RPL9B, stronger effect = lower value",1.06
same,normalized growth,"locus YNL071W, strain lat1, stronger effect = lower value",1.02
same,normalized growth,"locus YNL153C, strain GIM3, stronger effect = lower value",1.02
same,normalized growth,"locus YNL209W, strain ssb2, stronger effect = lower value",1.03
same,normalized growth,"locus YNL233W, strain BNI4, stronger effect = lower value",1.05
same,normalized growth,"locus YNL248C, strain rpa49, stronger effect = lower value",1.07
same,normalized growth,"locus YNL250W, strain rad50, stronger effect = lower value",0.972
same,normalized growth,"locus YNL271C, strain bni1, stronger effect = lower value",0.988
same,normalized growth,"locus YNL298W, strain CLA4, stronger effect = lower value",0.98
same,normalized growth,"locus YNL307C, strain MCK1, stronger effect = lower value",0.988
same,normalized growth,"locus YNL322C, strain KRE1 (second series), stronger effect = lower value",1.04
same,normalized growth,"locus YNR049C, strain mso1, stronger effect = lower value",1.06
same,normalized growth,"locus YNR052C, strain pop2, stronger effect = lower value",0.998
same,normalized growth,"locus YOL012C, strain htz1",1.22
same,normalized growth,"locus YOL147C, strain pex11, stronger effect = lower value",0.995
same,normalized growth,"locus YOR001W, strain rrp6, stronger effect = lower value",1.03
same,normalized growth,"locus YOR061W, strain CKA2, stronger effect = lower value",0.953
same,normalized growth,"locus YOR069W, strain VPS5, stronger effect = lower value",0.985
same,normalized growth,"locus YOR070C, strain gyp1, stronger effect = lower value",1.02
same,normalized growth,"locus YOR080W, strain dia2, stronger effect = lower value",1.04
same,normalized growth,"locus YOR083W, strain WHI5, stronger effect = lower value",1.01
same,normalized growth,"locus YOR106W, strain vam3, stronger effect = lower value",1.02
same,normalized growth,"locus YOR136W, strain idh2, stronger effect = lower value",1
same,normalized growth,"locus YOR144C, strain elg1, stronger effect = lower value",0.999
same,normalized growth,"locus YOR184W, strain ser1, stronger effect = lower value",0.985
same,normalized growth,"locus YOR265W, strain rbl2, stronger effect = lower value",1.03
same,normalized growth,"locus YOR270C, strain vph1, stronger effect = lower value",1.16
same,normalized growth,"locus YOR290C, strain snf2, stronger effect = lower value",1.04
same,normalized growth,"locus YOR316C, strain cot1, stronger effect = lower value",0.994
same,normalized growth,"locus YPL051W, strain arl3, stronger effect = lower value",1
same,normalized growth,"locus YPL055C, strain LGE1, stronger effect = lower value",0.959
same,normalized growth,"locus YPL078C, strain atp4, stronger effect = lower value",1.05
same,normalized growth,"locus YPL106C, strain sse1, stronger effect = lower value",1.06
same,normalized growth,"locus YPL240C, strain hsp82, stronger effect = lower value",1.02
same,normalized growth,"locus YPL241C, strain CIN2, stronger effect = lower value",0.984
same,normalized growth,"locus YPR119W, strain clb2, stronger effect = lower value",0.988
same,normalized growth,"locus YPR141C, strain kar3, stronger effect = lower value",0.989
same,normalized growth,"locus YPR163C, strain tif3, stronger effect = lower value",0.977
same,normalized growth,"locus YPR167C, strain met16, stronger effect = lower value",0.992
same,normalized growth,"strain wtn01, stronger effect = lower value",0.976
